Compounds without any hit were thinned out: in the full panel of roughly 83,000, 20% have a hit.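 Growth was measured after 48 h exposure to one concentration of compound in 96-well plates. Values under 10 count as active.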 A number with no mark means an inactive call. Active and inactive are the calls of the source.
What follows are compounds tested on EKVX NSCLC (assay: NCI-60 one-dose screen, 48 h (100 = growth as untreated, 0 = no growth, -100 = all killed)). Settings: 10 µM.

Structure (SMILES) | growth
CN(C)C(=S)N/N=C\C=N/NC(=S)N(C)C | 38.8%
C=C(NC(=O)C(=C)NC(=O)c1csc(C2=NC3c4csc(n4)C4NC(=O)c5csc(n5)C(C(C)(O)C(C)O)NC(=O)C5CSC(=N5)/C(=C/C)NC(=O)C(C(C)O)NC(=O)c5csc(n5)C3(CC2)NC(=O)C(C)NC(=O)C(=C)NC(=O)C(=C)NC(=O)C(C(C)C)NC2C=Cc3c(C(C)O)cc(nc3C2O)C(=O)OC4C)n1)C(N)=O (stereo not drawn) | 42.2%
COc1ccc2nc3ccccc3c(NCCNCC(C)O)c2c1 (stereo not drawn) | 7.84% (active)
CN(C)CCN1C(=O)c2cccc3cc(N)cc(c23)C1=O | 45.2%
COc1ccc(N2C(=O)C3c4[nH]c5ccc(OCc6ccccc6)cc5c4C4CCC(C(C)C)CC4C3C2=O)cc1 (stereo not drawn) | 115%
CC(C)C[C@H](NC(=O)[C@H](Cc1cccc2ccccc12)NS(=O)(=O)c1cccc2cccnc12)B(O)O | 6.76% (active)
O=C(CC(C(=O)c1ccccc1)N1CCOCC1)c1ccccc1 (stereo not drawn) | 99.2%
NC(=O)SCC(=O)Nc1ccc(S(N)(=O)=O)cc1 | 112%
CCCCN(CCCC)CCCCCCCCC(O)c1cc2ccccc2c2ccccc12 (stereo not drawn) | 60.4%
O=C(CCCCCCC(=O)Nc1cccnc1)NO | 96.7%
COc1ccc2nc3cc(Cl)ccc3c(NCCNCC(C)O)c2c1 (stereo not drawn) | 38.1%
Clc1cccc(-c2nc(-c3cccs3)no2)c1 | 85.4%
CCCCCCCCCCCCCCCCCCOCC(COCCOCC[N+]1(CCCCCC(=O)[O-])CCCC1)Oc1ncccn1 (stereo not drawn) | 63.4%
CC/C(=N\N=C(/CC)c1ccc(Br)cc1)c1ccc(Br)cc1 | 90.6%
O=C1OCC2=C1C(c1ccc(Cl)c(Cl)c1)c1cc3c(cc1N2CCO)OCCO3 (stereo not drawn) | 42.3%
COc1cc2nc(Nc3cccc(NC(C)=O)c3)nc(N)c2cc1OC | 133%
Cc1nc2ccc(CN(C)c3ccc(C(=O)N[C@@H](CCC(=O)O)C(=O)O)s3)cc2c(=O)[nH]1 | 72.9%
CCCCCCCCN(CCCCCCCC)CCCCCCCCCN1CCCc2cc(OC)ccc21 | 81.5%
Nc1ncnc2[nH]c(=O)[nH]c12 | 83.2%
COc1ccc2c(c1)sc1nc(-c3ccccc3)c(-c3cccnc3)n12 | 83%
C=C(Cl)[C@@](Cl)(CBr)CC[C@@H](Br)C(C)(C)Cl | -79% (active)
C[N+](C)(C)c1ncnc2nc[nH]c12 | 89.1%
COC(=O)[C@@H]1[C@H](O)[C@H](C)[C@H](O)[C@@](C)(O)/C=C\C=C(C)C(=O)Nc2c(C)c(OC(C)=O)c3c(c2O)C(=O)C(C)=C2OCOC(=C23)C(C)=C[C@@](C)(O)[C@H](O)[C@@H](C)[C@H]1OC(C)=O | 108%

From PubChem BioAssay (NCI)
